This is an account of results in article PMC12136788.

T1: UNK ZnF1-3 (human, UniProt Q9C0B0 31-174)
T1 sequence: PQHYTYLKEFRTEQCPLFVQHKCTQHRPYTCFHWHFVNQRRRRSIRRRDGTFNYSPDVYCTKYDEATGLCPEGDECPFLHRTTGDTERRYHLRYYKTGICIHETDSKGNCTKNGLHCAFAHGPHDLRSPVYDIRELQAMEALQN

B1: chr11:100882373:100882374:+_ENSMUSG00000019302_ENSMUST00000044721|mus_mus|FALSE|FALSE (ssRNA)
RNA: GGGAGUUCUACAGUCCGACGAUCUUCCUGGUUAGUGUUGAUUUCCUUCAGUUCAUUUUCAAUCUUCUCGAAAUUGGCCUCUAAGUCGAUCAUGUCCCGAGGGAAGGGCACCUCUGGGUUUUCACCGGUGUCCAUAAUUGGGAUCAACAGAGGAUUGAGCAUCA
B2: 90660906_90661026_1561_CDS_ENSG00000112182_ENST00000537989|human|control|control (ssRNA)
RNA: GGGAGUUCUACAGUCCGACGAUCAUCCCCCGCUCUGUCCUUGGCGUCAGGCUCAUCUCCAGACAGGCAGAGCGUGAUGCUCUCUUCCUCAUUCUCUUCACUGGGCGGCUCACUUUUAAUCUGCCCCCUGGCAAGCCCCGGCUUCAACAGAGGAUUGAGCAUCA
B3: chr2:119552488:119552489:+_ENSMUSG00000027304_ENSMUST00000028767|mus_hu|FALSE|FALSE (ssRNA)
RNA: GGGAGUUCUACAGUCCGACGAUCGAACAUCGCUUCUUUCCACUUCAUAAACUCACUUUCGGUGAAUUCUUGGUUUGAGACAAACUCUAAACGGAACACGCGUUGGUCAUUGCCAUGCCGUAGUUGCAGCCCUUUGUUUGUUCUCAACAGAGGAUUGAGCAUCA
B4: 98509248_98511339_722_CDS_ENSG00000140450_ENST00000268042|human|control|control (ssRNA)
RNA: GGGAGUUCUACAGUCCGACGAUCGUAUCCCUUUCUUUCAAUUUUGGCACUCAGCGAGACUGGACCAGAAGUGAAAAACCAACAGCCAACCAUUUUCUCUUGAGUUUUCAAUACAGGGGUUAAUAAUGCUGGUGUGUUGACAUCCAACAGAGGAUUGAGCAUCA
B5: 107603385_107603505_2018_CDS_ENSG00000091136_ENST00000393561|human|control|control (ssRNA)
RNA: GGGAGUUCUACAGUCCGACGAUCGGAAUAUGGUAUGUUGUCAAUGAAAAACUCCAAAUAAGCCCCUUCAGGCACUCGGACGAAGCCGGCUCCAGUCCAGGAGGGAAUCCGGUCCUGGAUAUAUUGCCGCUCCACUAUGCUAACCAACAGAGGAUUGAGCAUCA
B6: chr3:8561242:8561243:+_ENSMUSG00000027500_ENSMUST00000029002|mus_hu|FALSE|FALSE (ssRNA)
RNA: GGGAGUUCUACAGUCCGACGAUCAACAACCAGCUCACAGUUUCCAAGUGGAAAAAUAUUCAGUAGCAUCAUGUACUUGUACUAUAGGUAAGAGCUUAAAAUGAACAUCAUCAAUCAUGGCAUCCACAAAUAAGCCACCUGACACAACAGAGGAUUGAGCAUCA
B7: chr16:45382771:45382772:-_ENSMUSG00000022661_ENSMUST00000163230|mus_mus|mus_mus_mus_hu_True|38_108 (ssRNA)
RNA: GGGAGUUCUACAGUCCGACGAUCCUGAGUGUUAUUGUAAGACAAAUGGACAGGGAGGGCAUGCUUCUCAAAAAAUGUGAGCUAUUGUCUAAGACUAACAAUAUUGCUCUAGCUAUAAAAAUAAGUUAAAUGAAUAAGUUAAGACAACAGAGGAUUGAGCAUCA
B8: chr16:45382771:45382772:-_ENSMUSG00000022661_ENSMUST00000163230|mus_mus|mus_mus_mus_hu_True|38_88 (ssRNA)
RNA: B7 RNA with A27G, G30C, U31A, A33G, G36A, C50U
B9: chr16:45382771:45382772:-_ENSMUSG00000022661_ENSMUST00000163230|mus_mus|mus_mus_mus_hu_True|38_98 (ssRNA)
RNA: B7 RNA with A27G, G30C, U31A, A33G, G36A, A38G, A39G, A41C, A43C
B10: chr16:45382771:45382772:-_ENSMUSG00000022661_ENSMUST00000163230|mus_mus|mus_mus_mus_hu_True|1_38 (ssRNA)
RNA: GGGAGUUCUACAGUCCGACGAUCCUGGGUCAUGUUAUAAGACAAAUGGACAGGGAGGGCAUGCUUCUCAAAAAAUGUGAGCUAUUGUCUAAGACUAACAAUAUUGCUCUAGCUAUAAAAAUAAGUUAAAUGAAUAAACAUUACCAACAGAGGAUUGAGCAUCA
B11: chr7:149068622:149068623:-_ENSMUSG00000025139_ENSMUST00000001950|mus_hu|mus_mus_mus_hu_False|68_108 (ssRNA)
RNA: GGGAGUUCUACAGUCCGACGAUCGUGCAGGUACUGAGUGUGGCUUGUGGUCUGUCCUGGGUUAGAGCUGCUGGUAACACGGAACAUACCAUCUAGAACGUUCCAGUCCCGCCUGACACCUUCAUUCCCAAUGGAGAAGAAAUCCAACAGAGGAUUGAGCAUCA
B12: chr2:5814250:5814251:-_ENSMUSG00000025816_ENSMUST00000102981|mus_hu|mus_mus_mus_hu_True|58_58 (ssRNA)
RNA: GGGAGUUCUACAGUCCGACGAUCUUCCUUUCCGGUUUCUGAAUUUCUGGUAGAACUGCACAGAAUGGUUUGAUAACUUCUAAAAACUUGAUGCCCAUGGCUGCUGCUGGGGAGGCCCAGGGGGAAACCGCGGCCUCGGCGCUGCAACAGAGGAUUGAGCAUCA
B13: 97007495_97007615_238_CDS_ENSG00000121152_ENST00000240423|human|control|control (ssRNA)
RNA: GGGAGUUCUACAGUCCGACGAUCCAAUAAGCGAGGUGAGUCAGUGCUGAACUGCAGAUCAAAGACCCUCGAGCGCCUCCGCUGCAGCCGCUCCUUCUCAUCGUCAUUCUGAGGAAAGUCUUCGAGGACUGGGGUGCCAGGAAUCAACAGAGGAUUGAGCAUCA
B14: 96635784_96638769_164_5pUTR_ENSMUSG00000020876_ENSMUST00000107661|mouse|control|control (ssRNA)
RNA: GGGAGUUCUACAGUCCGACGAUCCCACAAGCCCAUGGGAAGGGCACAUAGGUGUUCGAGGAAGCUCUUCCGCCUGACAGAAAACCUGUCCCGUCCAUCAAGCAGCUGUUCUCAUUUUUCAGUCGGUAACCCACUCCUUUCACCCAACAGAGGAUUGAGCAUCA
B15: chr12:39756943:39756944:-_ENSG00000139116_ENST00000544797|hu_mus|hu_hu_hu_mus_False|28_68 (ssRNA)
RNA: GGGAGUUCUACAGUCCGACGAUCGGUUUGGCUGUUACCCCCAAGGGAAUCCUGCAAGAGUCUUGUCAGCUUGGAAUCUCUGUAAGGGACAUGGGUGGCUCUCUUGCUCUUGUCUCCCAAGGCGCUGAUUACAUUCCCAAGAGCCAACAGAGGAUUGAGCAUCA
B16: chr16:45382771:45382772:-_ENSMUSG00000022661_ENSMUST00000163230|mus_mus|mus_mus_mus_hu_True|38_38 (ssRNA)
RNA: B7 RNA with A27G, G30C, U31A, A33G, G36A
B17: chr4:76721835:76721836:+_ENSG00000138768_ENST00000264904|hu_mus|hu_hu_hu_mus_True|18_28 (ssRNA)
RNA: GGGAGUUCUACAGUCCGACGAUCGUUUGGCUGGGGUUUCUGAGACGCUCUGGAAUAUAACUCAUGUUUGCUAAUAAAUCCUAGUUUCUCUAUGAAAUUCUCUUUGCAAUCCUCUUCUCAAUCAGUUUGCUUUAGUUUCUCUUUCAACAGAGGAUUGAGCAUCA
B18: chr16:45382771:45382772:-_ENSMUSG00000022661_ENSMUST00000163230|mus_mus|mus_mus_mus_hu_True|38_78 (ssRNA)
RNA: B7 RNA with A27G, G30C, U31A, A33G, G36A, G57A, C66U
B19: chr19:16212804:16212805:+_ENSG00000167460_ENST00000300933|hu_mus|hu_hu_hu_mus_False|38_98 (ssRNA)
RNA: GGGAGUUCUACAGUCCGACGAUCAACAAUUCUGGAGAAGAACAUCAAUGUAACAUGGAACAGCAUUAAAGCUCAGUCAGAAGGCACAUGGGCAACAAUGACUAUUUCAGCAUUCUCGCUUGGAAUGCUUAAAGACAAUCUGUUCAACAGAGGAUUGAGCAUCA
B20: chr4:76721835:76721836:+_ENSG00000138768_ENST00000264904|hu_mus|hu_hu_hu_mus_True|8_28 (ssRNA)
RNA: GGGAGUUCUACAGUCCGACGAUCGUUUGGCUGGGGUUUCUGAGACGCUCUGGAAUAUAACUCAUGUUUGCUAAUAAAUCCUAGUUUCUCUAUGAAAUUCUCUUUGCAAUCCUCUUCCUCUAUUAGUGUUUUAGCUUUCUCUUUCAACAGAGGAUUGAGCAUCA
B21: chr16:45382771:45382772:-_ENSMUSG00000022661_ENSMUST00000163230|mus_mus|mus_mus_mus_hu_True|38_48 (ssRNA)
RNA: B7 RNA with A27G, G30C, U31A, A33G, G36A, U87A
B22: chr16:45382771:45382772:-_ENSMUSG00000022661_ENSMUST00000163230|mus_mus|mus_mus_mus_hu_True|18_38 (ssRNA)
RNA: GGGAGUUCUACAGUCCGACGAUCCUGGGUCAUGUUAUAAGACAAAUGGACAGGGAGGGCAUGCUUCUCAAAAAAUGUGAGCUAUUGUCUAAGACUAACAAUAUUGCUCUAGCUAUAUAAAAAUAAGAAAUGAAUAAGUUAAGACAACAGAGGAUUGAGCAUCA

Substitutions are numbered along the chain they refer to. Whole data set: some 24,000 sequences, median “enrichment r” near 0.99, cut for the highest 2% near 3.7. The sample holds the highest values, similar sequences and a random draw of the others, so the mix is not that of the screen.

This experiment has as its target T1, UNK ZnF1-3. In words: nsRBNS (natural sequence RNA bind-n-seq); RBNS binding buffer (assumed for nsRBNS): 25 mM Tris pH 7.5, 150 mM KCl, 3 mM MgCl2, 0.01% Triton X-100, 500 ug/ml BSA, 20 U/ml SUPERase-In, 4 C; UNK is unkempt and MSI1 is Musashi-1; names of the RNAs are library labels; protein concentration not given here; high values mean tight binding.
B1 yielded a binding signal of 0.394 enrichment R.
Regarding B2, the binding signal amounted to 0.641 enrichment R.
Then B3, with 0.468 enrichment R.
Turning to B4, the binding signal was determined as 1.16 enrichment R.
Then B5, with 0.989 enrichment R; and B6, with 1.49 enrichment R; and B7, with 8.75 enrichment R.
The result for B8 reads 7.9 enrichment R; that for B9, 11.2 enrichment R; that for B10, 6.59 enrichment R.
In the case of B11, the binding signal worked out at 0.783 enrichment R.
The result for B12 reads 1.21 enrichment R; that for B13, 1.1 enrichment R; that for B14, 1.14 enrichment R.
In turn, B15 had a binding signal of 0.792 enrichment R.
Molecule B16 gave a binding signal of 16.7 enrichment R.
Then B17, with 0.475 enrichment R.
Then B18, with 13.9 enrichment R.
The result for B19 reads 1.15 enrichment R; that for B20, 0.588 enrichment R; that for B21, 8.11 enrichment R.
On to B22, for which the binding signal came out at 10.5 enrichment R.
